From PubChem BioAssay (NCI) come the findings set out here.

The nature of test [1]: NCI Yeast Anticancer Drug Screen. Data for the rad50 strain (AID 155).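 Note: 0% = growth of vehicle-only cultures of the same strain.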 The note with it: S. cerevisiae rad50 strain growth inhibition, stronger effect = higher value. Summed up: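 Compounds were tested on a yeast strain with an engineered DNA damage repair alteration; the reported value is growth inhibition normalised to vehicle treatment.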
A short description of test [2]: NCI Yeast Anticancer Drug Screen. Data for the mec2-1 strain (AID 157). Conditions: S. cerevisiae mec2-1 strain, stronger effect = higher value. Summed up: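 Yeast mec2-1 mutant treated with compound. Readout: growth inhibition vs vehicle controls.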
A short description of test [3]: NCI Yeast Anticancer Drug Screen. Data for the sgs1 mgt1 strain (AID 161).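 Note: 0% = growth of cultures given vehicle only.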 Conditions: S. cerevisiae sgs1 mgt1 strain, stronger effect = higher value. Summed up:
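Genetically altered yeast, compound exposure, growth inhibition relative to vehicle.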

Test [4] in a line: NCI Yeast Anticancer Drug Screen. Data for the cln2 rad14 strain (AID 165).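 Note: 0% = growth equal to vehicle treated cultures.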 Conditions: S. cerevisiae cln2 rad14 strain, stronger effect = higher value. Summed up: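 cln2 rad14 yeast strain; compound exposure; growth inhibition read vs vehicle controls.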
The nature of test [5]: NCI Yeast Anticancer Drug Screen. Data for the bub3 strain (AID 167). The note with it: S. cerevisiae bub3 mutant strain, stronger effect = higher value. Summed up: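 Growth of a checkpoint-deficient yeast mutant is measured after compound exposure. Values represent inhibition relative to vehicle.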
Test [6] in a line: NCI Yeast Anticancer Drug Screen. Data for the mlh1 rad18 strain (AID 175). The note with it: S. cerevisiae mlh1 rad18 strain growth inhibition, stronger effect = higher value. Summed up:
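Yeast w/ defined DNA-repair lesions; compound exposure; growth vs vehicle controls → % inhibition.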

The mark [7] stands for this setting: at 5.0 µM (retest, dose inferred, filed as 0.5).
[8] abbreviates: at 50.0 µM (retest, dose inferred, filed as 5.0).

“And” between values parts separate entries of the source, which are not always exact repeats. Equal values may be shown once. This is part of a sample that, as a whole, favours compounds with a hit. Of some 79,000 tested, about 15% had one in any assay. The source holds several records for some structures; these can differ, active in one and inactive in another. The source made the active and inactive calls. Cut-off read from the data, not from the text of the source: active = growth inhibition above about 70%; inactive = the rest.

Consider `O=C1c2ccccc2C(=O)c2cc(S(=O)(=O)O)ccc21`, for which the growth inhibition in test [1] (setting [7]) was 3% (inactive); in test [1] (setting [8]), 27% (inactive); in test [1] (at 50.0 µM), 73% (active) and 25.7% (inactive); in test [2] (setting [7]), 1% (inactive); in test [2] (setting [8]), 26% (inactive); in test [2] (at 50.0 µM), 36.2% (inactive) and 36.1% (inactive). The growth inhibition was 6% (inactive) in test [3] (setting [7]); 42% (inactive) in test [3] (setting [8]); 67.7% (inactive) and 37% (inactive) in test [3] (at 50.0 µM); 6% (inactive) in test [4] (setting [7]); 30% (inactive) in test [4] (setting [8]); -26.8% (inactive) and 9.95% (inactive) in test [4] (at 50.0 µM). In addition, the growth inhibition in test [5] (setting [7]) is 0% (inactive); in test [5] (setting [8]) it was 22% (inactive); in test [5] (at 50.0 µM), 67.3% (inactive) and 44.7% (inactive); in test [6] (setting [7]), 7% (inactive); in test [6] (setting [8]), 41% (inactive); in test [6] (at 50.0 µM) it was 77.7% (active) and 19.6% (inactive).
Turning to `O=C1c2cc3c(cc2CC12Cc1ccccc1C2)CCC3`, the growth inhibition in test [1] (setting [7]) was 23% (inactive); in test [1] (setting [8]), 21% (inactive); in test [1] (at 50.0 µM), 20% (inactive); in test [2] (setting [7]) it was 15% (inactive); in test [2] (setting [8]), 15% (inactive); in test [2] (at 50.0 µM), 2.25% (inactive). Moreover, the growth inhibition is 22% (inactive) in test [3] (setting [7]); 54% (inactive) in test [3] (setting [8]); 46.9% (inactive) in test [3] (at 50.0 µM); 10% (inactive) in test [4] (setting [7]); 16% (inactive) in test [4] (setting [8]); 16.8% (inactive) in test [4] (at 50.0 µM). Besides, the growth inhibition in test [5] (setting [7]) was 24% (inactive); in test [5] (setting [8]), 51% (inactive); in test [5] (at 50.0 µM), 50% (inactive); in test [6] (setting [7]), 19% (inactive); in test [6] (setting [8]), 23% (inactive); in test [6] (at 50.0 µM), 17.4% (inactive).
In the case of `OC1CN(Cc2ccccc2)C[C@@H]1O` (stereo partly specified), the growth inhibition in test [1] (setting [7]) is 8% (inactive); in test [1] (setting [8]), 99% (active); in test [1] (at 50.0 µM) it was 23% (inactive); in test [2] (setting [7]), 11% (inactive); in test [2] (setting [8]) it was 99% (active); in test [2] (at 50.0 µM), -7.9% (inactive). The growth inhibition is 10% (inactive) in test [3] (setting [7]); 99% (active) in test [3] (setting [8]); -4.5% (inactive) in test [3] (at 50.0 µM); 17% (inactive) in test [4] (setting [7]); 93% (active) in test [4] (setting [8]); 59.6% (inactive) in test [4] (at 50.0 µM). For the same compound, the growth inhibition is 11% (inactive) in test [5] (setting [7]); 99% (active) in test [5] (setting [8]); -0.5% (inactive) in test [5] (at 50.0 µM); 25% (inactive) in test [6] (setting [7]); 99% (active) in test [6] (setting [8]); 36.8% (inactive) in test [6] (at 50.0 µM).
As to `CCCCCCCCCCCCCCCC[N+](C)(C)c1nc(Cl)nc(Cl)n1`, the growth inhibition in test [1] (setting [7]) is 99% (active); in test [1] (setting [8]), 99% (active); in test [1] (at 50.0 µM), 99.3% (active); in test [2] (setting [7]), 100% (active); in test [2] (setting [8]), 100% (active); in test [2] (at 50.0 µM), 98.1% (active). For the same compound, the growth inhibition in test [3] (setting [7]) is 100% (active); in test [3] (setting [8]), 100% (active); in test [3] (at 50.0 µM), 99.2% (active); in test [4] (setting [7]), 98% (active); in test [4] (setting [8]), 99% (active); in test [4] (at 50.0 µM), 95.5% (active). Also, the growth inhibition in test [5] (setting [7]) is 99% (active); in test [5] (setting [8]), 99% (active); in test [5] (at 50.0 µM), 99.3% (active); in test [6] (setting [7]) it was 99% (active); in test [6] (setting [8]) it was 99% (active); in test [6] (at 50.0 µM), 95.8% (active).
In the case of `CCN(CC)CCOc1ccc2c(C)c(-c3ccccc3)c(=O)oc2c1`, the growth inhibition in test [1] (setting [7]) was 0% (inactive); in test [1] (setting [8]), 23% (inactive); in test [1] (at 50.0 µM) it was 62% (inactive); in test [2] (setting [7]), -3% (inactive); in test [2] (setting [8]) it was 34% (inactive); in test [2] (at 50.0 µM), 3% (inactive). Moreover, the growth inhibition is 10% (inactive) in test [3] (setting [7]); 38% (inactive) in test [3] (setting [8]); 34.8% (inactive) in test [3] (at 50.0 µM); -5% (inactive) in test [4] (setting [7]); 18% (inactive) in test [4] (setting [8]); -44.8% (inactive) in test [4] (at 50.0 µM). Moreover, the growth inhibition was -4% (inactive) in test [5] (setting [7]); 27% (inactive) in test [5] (setting [8]); 60.8% (inactive) in test [5] (at 50.0 µM); 2% (inactive) in test [6] (setting [7]); 30% (inactive) in test [6] (setting [8]); 21.1% (inactive) in test [6] (at 50.0 µM).
For the compound `COC1/C=C\C=C(/C)C(=O)Nc2cc3nc4ccc(Br)cc4oc-3c(c2=O)CC(C)CC(OC)C(O)C(C)/C=C(\C)C1OC(N)=O` (stereo unspecified), the growth inhibition was 44% (inactive) in test [1] (setting [7]); 97% (active) in test [1] (setting [8]); 89.2% (active) in test [1] (at 50.0 µM); 57% (inactive) in test [2] (setting [7]); 98% (active) in test [2] (setting [8]); 90.9% (active) in test [2] (at 50.0 µM). In addition, the growth inhibition in test [3] (setting [7]) is 96% (active); in test [3] (setting [8]) it was 98% (active); in test [3] (at 50.0 µM), 91.5% (active); in test [4] (setting [7]) it was 85% (active); in test [4] (setting [8]), 92% (active); in test [4] (at 50.0 µM) it was 89% (active). In addition, the growth inhibition in test [5] (setting [7]) is 94% (active); in test [5] (setting [8]), 97% (active); in test [5] (at 50.0 µM), 90.7% (active); in test [6] (setting [7]), 57% (inactive); in test [6] (setting [8]), 98% (active); in test [6] (at 50.0 µM), 88.1% (active).
Turning to `Cc1cc(/C=C/C2CCC3CC(C)CCC3N2CCO)c(C)n1-c1ccccc1` (stereo unspecified), the growth inhibition is 16% (inactive) in test [1] (setting [7]); 95% (active) in test [1] (setting [8]); 99.1% (active) in test [1] (at 50.0 µM); 19% (inactive) in test [2] (setting [7]); 99% (active) in test [2] (setting [8]); 98.8% (active) in test [2] (at 50.0 µM). For the same compound, the growth inhibition in test [3] (setting [7]) is 26% (inactive); in test [3] (setting [8]), 100% (active); in test [3] (at 50.0 µM) it was 99.2% (active); in test [4] (setting [7]), 12% (inactive); in test [4] (setting [8]), 90% (active); in test [4] (at 50.0 µM), 98.8% (active). The growth inhibition is 21% (inactive) in test [5] (setting [7]); 98% (active) in test [5] (setting [8]); 98% (active) in test [5] (at 50.0 µM); 17% (inactive) in test [6] (setting [7]); 97% (active) in test [6] (setting [8]); 97.9% (active) in test [6] (at 50.0 µM).
